# Compounds with a hit are over-represented: about 9.4% of the library has one in this group of screens.
# HTT cytoprotect = protects HTT-Q103 PC12 cells, measured by ATP; PC12 HTT-Q103 induced, cytoprotection, ATP luminescence, 40 h; 230,000 compounds, 0.14% hits; Potency, µM (series often up to 56.4 µM), inactives show cytoprotection (ATP increase), actives largely listed as activators; note: potency is the fitted concentration of half-maximal effect; % of control where 0% means no effect; nearly all actives have a fitted effect of over 45% in size
#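 Cells were plated at 1500 per well in phenol red-free DMEM with 5% equine and 5% calf serum. Tebufenozide (100 nM final) and compounds were added, then ATPlite reagent, and luminescence was read.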
# HPGD inh = inhibitors of human 15-hydroxyprostaglandin dehydrogenase (HPGD) | 150,000 compounds, 4.3% hits | P15428 | Potency, µM, without a hit: at the highest dose activity change, negative = inhibition, actives largely listed as inhibitors | purified HPGD, NADH fluorescence kinetic, PGE2 substrate; active = well fitted inhibition curve with a large enough effect, not every such curve was filed as active; inconclusive = small, poorly fitted or top-dose-only effect, or another doubt; inactive = no such curve, though single readings can be large or run the other way; note: potency is the fitted concentration of half-maximal effect; % is set by controls: 0 for no effect and ±100 for the full control effect
#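 NADH formation kinetics: reaction with 30 uM PGE2 and 1 mM NAD+ (final), 20 nM enzyme, Tris-HCl pH 8 with Tween 20, after 15 min compound preincubation at room temperature. Fluorescence change, last versus first of five reads.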
# HttQ103 aggreg = reduces HttQ103-GFP aggregates in PC12 cells; PC12 HttQ103-GFP aggregates, Acumen cytometry, 40 h; Potency, µM (series often up to 46.1 µM), inactives show at the top dose activity change, negative = inhibition, usual class: inhibitors; 220,000 compounds, 1.1% hits; AID 1688; note: potency is the fitted concentration of half-maximal effect; % is set by controls: 0 for no effect and ±100 for the full control effect; nearly all actives have a fitted effect of over 60% in size
#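 Ecdysone-promoter PC12 model expressing HTT exon 1 Q103 fused to GFP, induced by tebufenozide at 100 nM final. Compounds titrated; aggregates sized 1–25 µm scored on a 488 nm laser cytometer.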
# IMPase inh = IMPase inhibition in cells. P97697. CHO-M1 cells, IP1 accumulation, HTRF TR-FRET ratio. inhibition (IP1 accumulation), % at 46.1 µM. 120,000 tested, under 10 active. AID 901; active = well fitted curve in the direction sought with a large enough effect in the signal ratio, not every such curve was filed as active; inconclusive = small, poorly fitted or top-dose-only effect, or a change in a side signal; inactive = no such curve, though single readings can be large or run the other way; the % refers to the signal ratio;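 note: cells stimulated with carbachol in lithium chloride buffer; plate controls were DMSO basal wells for no effect and reference inhibitor wells for full effect; higher means more IMPase inhibition seen as more IP1 and lower FRET ratio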
# Target sequence (P97697 whole entry, looked up): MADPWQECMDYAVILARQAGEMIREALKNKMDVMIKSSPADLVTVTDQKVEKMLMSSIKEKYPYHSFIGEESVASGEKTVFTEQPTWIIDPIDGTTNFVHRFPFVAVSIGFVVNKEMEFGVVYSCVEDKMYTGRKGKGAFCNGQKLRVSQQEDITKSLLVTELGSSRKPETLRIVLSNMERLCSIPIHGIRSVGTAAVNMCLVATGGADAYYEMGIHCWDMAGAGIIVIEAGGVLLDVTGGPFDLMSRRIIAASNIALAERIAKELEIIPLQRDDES
#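 Carbachol-driven Gq signalling in CHO-M1 cells (2000/well) generates IP1. Compounds that block IMPase raise IP1 and so reduce the FRET signal from Eu-anti-IP1 and d2-IP1 after a 10 min room-temperature lysis.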
# ALDH1A1 inh = ALDH1A1 (human) enzyme inhibition; AID 1030; Potency, µM (top dose mostly 75.3 µM), for inactives: at the highest dose activity, negative = inhibition, usual class: inhibitors; Purified ALDH1A1, NADH fluorescence, propionaldehyde substrate; 220,000 compounds, 7.3% hits; active = well fitted inhibition curve with a large enough effect, not every such curve was filed as active; inconclusive = small, poorly fitted or top-dose-only effect, or another doubt; inactive = no such curve, though single readings can be large or run the other way;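 note: potency is the fitted concentration of half-maximal effect; plate controls were no enzyme wells and a reference inhibitor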
# Target sequence (P00352 whole entry, looked up): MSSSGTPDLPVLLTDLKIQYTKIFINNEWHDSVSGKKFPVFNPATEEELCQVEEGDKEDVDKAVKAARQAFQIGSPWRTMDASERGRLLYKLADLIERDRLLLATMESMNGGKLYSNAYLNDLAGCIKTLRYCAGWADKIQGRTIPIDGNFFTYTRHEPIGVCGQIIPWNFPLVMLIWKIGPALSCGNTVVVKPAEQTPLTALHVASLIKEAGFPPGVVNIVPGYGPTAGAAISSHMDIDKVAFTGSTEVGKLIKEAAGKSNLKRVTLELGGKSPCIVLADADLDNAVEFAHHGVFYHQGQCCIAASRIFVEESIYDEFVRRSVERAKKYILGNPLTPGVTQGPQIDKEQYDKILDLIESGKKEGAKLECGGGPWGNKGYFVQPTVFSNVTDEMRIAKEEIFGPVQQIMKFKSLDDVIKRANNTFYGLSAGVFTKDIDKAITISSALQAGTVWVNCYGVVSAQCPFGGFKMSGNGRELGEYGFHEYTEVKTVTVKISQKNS
# IMPase Li cell = cell-permeable IMPase inhibitors with lithium potentiation | CHO-M1 cells, IP1 TR-FRET (IP-One), carbachol + lithium | Potency, µM (top dose mostly 59.4 µM), without a hit: top-dose activity, negative = IMPase inhibition, hits mostly inhibitors | 210,000 compounds, 0.35% hits;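 note: IP1 builds up when IMPase is blocked and the TR-FRET signal falls; potency is the fitted concentration of half-maximal effect; plate controls were basal vehicle for no effect and high inhibitor control for full effect; nearly all actives have a fitted effect of over 50% in size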
#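 Test compounds were applied to CHO-M1 cells previously cultured for 16–30 h at 2000 per well. A small lithium amount accompanied them; after 30 min at 37C, IP1 was quantified by TR-FRET.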
# * marks the source's active call; other numbers are inactive results; ? = inconclusive; . = no result shown; [ ] = dose if it differs, or a comment. Unless noted, calls come from the whole dose curve; as a rule, active = well fitted curve in the direction sought with a large enough effect; inconclusive = small, poorly fitted or top-dose-only effect, or another doubt; inactive = no such curve, though single readings can be large; an effect the other way counts as inactive or inconclusive.
SMILES,HTT cytoprotect,HPGD inh,HttQ103 aggreg,IMPase inh,ALDH1A1 inh,IMPase Li cell
Cc1nc(-c2ccc(NS(=O)(=O)c3ccccc3)cc2)cs1,-11.4%[10 µM],.,6.7%,.,5.5%,5.5%
CCOC(=O)C1=C(C)N=c2s/c(=C\c3ccc(OCC(=O)O)cc3)c(=O)n2C1c1ccc(OC(C)C)cc1 (centres undefined),.,4.47µM*,-3.1%,.,7.8%,7.1%
O=C1CN(C(=O)COC(=O)CCNS(=O)(=O)c2ccc(Cl)cc2)c2ccccc2N1,16.1%[10 µM],.,-11.7%[9.22 µM],.,.,.
COc1ccc(NC(=O)CN2CCCCC2)cc1,23.8%[10 µM],-25.2%,3.3%,-3.7,-18.0%,3.1%[38.3 µM]
Cc1nc2ccccc2n1CC(=O)N1CC(=O)Nc2ccccc21,10.6%,-2.7%,-10.1%,4.0,?,9.2%[38.3 µM]
CC(=O)c1ccsc1B(O)O,-11.1%,-8.5%,.,.,3.4%,-13.3%
Cn1c(=O)c2c(ncn2CN2CCN(Cn3cnc4c3c(=O)n(C)c(=O)n4C)CC2)n(C)c1=O,-12.9%[10 µM],-0.3%,.,.,8.3%[13.5 µM],9.0%
CCn1cc(C(=O)O)c(=O)c2cc(F)c(N3CCN[C@@H](C)C3)c(F)c21,-52.2%[17.1 µM],?,-3.7%,-9.5[20.6 µM],?,-3.5%
CCOc1ccccc1NC(=O)C(OC(=O)c1ccc(O)cc1)c1ccccc1 (centres undefined),11.8%[10 µM],-10.4%,-0.6%,3.7,7.94µM*,15.0%
COc1ccc(C(=O)CC(Nc2ccc([N+](=O)[O-])cc2)c2ccc(OC)cc2)cc1 (centres undefined),24.9%[10 µM],-12.3%,-3.6%,-9.3,?,19.0%
Cc1ccc2cc(C#N)c(SCC(=O)NCC3CCCO3)nc2c1 (centres undefined),-27.8%,-23.1%,-5.8%,?,-10.3%,10µM*
CC1Cc2ccccc2N1C(=O)Cn1c(=O)oc2cc(S(=O)(=O)NC3CCCC3)ccc21 (centres undefined),10.5%,12.6µM*,-11.9%,-5.2,7.7%,-12.4%[38.3 µM]
Cc1ccccc1N1CC(O)(c2ccccc2)[N+]2=C1SCC2 (centres undefined),0.0%[10 µM],-3.5%,-19.5%,-16.0,12.6µM*,10.9%
O=[N+]([O-])c1ccc(Cl)cc1Cl,0.0%,-1.6%,.,.,-0.8%,-5.9%
COc1ccccc1CCNC(=O)C1CCCO1 (centres undefined),-6.5%,17.8µM*,5.0%,-2.2,-4.1%,-14.1%[38.3 µM]
CCOc1ccc(Cc2n[nH]c(=S)n2N)cc1,3.9%[10 µM],?,-8.6%,.,?,1.0%
O=C(CN1CCN(S(=O)(=O)c2ccc(Br)cc2)CC1)N/N=C/c1ccc(Cl)c([N+](=O)[O-])c1,10.2%[10 µM],-8.3%,11.8%,.,20µM*,8.5%
CC1CCCCC1NC(=O)c1ccc2c(c1)[nH]c(=O)n2C1CCCC1 (centres undefined),-19.2%,-10.5%,-4.1%,15.1,14.1µM*,-18.9%[38.3 µM]
Cn1cnnc1SCC(=O)N1N=C2/C(=C/c3ccco3)CCCC2C1c1ccco1 (centres undefined),-16.3%,?,-32.3%,-1.3,15.8µM*,22.5%[38.3 µM]
O=C(Nc1ccc(N2CCCC2)c(Cl)c1)c1cccnc1,30.1%[10 µM],-25.9%,-13.5%,7.2,8.91µM*,21.9%
CCCCNC(=O)c1onc(CSc2ccc(C(C)C)cc2)c1C(=O)O,-19.3%,10µM*,-22.8%,-1.5,0.6%,7.1%[38.3 µM]
C=C(C)C1COc2cc3oc(=O)ccc3cc2O1 (centres undefined),-80.4%,?,.,.,?,3.1%
COc1cccc(CNC(=O)C23CN(Cc4ccccc4)CC2C(c2ccc([N+](=O)[O-])cc2)=NO3)c1 (centres undefined),-2.1%,-8.0%,3.2%,4.1,?,6.9%[38.3 µM]
Cc1ccc2nc(SCC(=O)NCC3CCCO3)c(C#N)cc2c1 (centres undefined),-24.1%[10 µM],6.31µM*,17.6%,-5.8,5.3%,?
CN[C@H](C)CCC=C(C)C,-9.3%,.,-12.5%,.,.,.
SMILES,HTT cytoprotect,HPGD inh,HttQ103 aggreg,IMPase inh,ALDH1A1 inh,IMPase Li cell
COC(=O)N1C(C)=Cc2ccccc2C1CC(C)=O (centres undefined),-17.6%,-2.3%,.,.,-0.1%,17.4%
CCN(CC)C(=O)CSc1nc(C)cc(-c2cccs2)c1C#N,-30.1%,-28.1%,1.2%,-14.6,12.6µM*,-25.9%[38.3 µM]
CC(C)(C)NC(=O)CSCc1c(Cl)cccc1Cl,.,25.1µM*,-15.0%,.,4.8%,0.2%
O=S(=O)(NC1CCCC1)c1ccc(S(=O)(=O)N(Cc2cccs2)CC2CCCO2)cc1 (centres undefined),5.0%[10 µM],-16.3%,?,15.5,25.1µM*,14.5%
O=[N+]([O-])c1ccc(O)c(C=Nc2ccc3c(c2)OCO3)c1,-9.4%[10 µM],.,-11.0%[9.22 µM],.,?,.
CCCc1cc(=O)[nH]c(-n2[nH]c3c(c2=O)CCCC3)n1,-4.8%,22.4µM*,4.5%,11.2,23.8µM*,37.7%[38.3 µM]
CO[C@@H]1COC(=O)[C@H]2CCCN2C(=O)[C@@H](C)COC(=O)C/C=C\[C@H]1C,2.3%[10 µM],.,.,.,2.4%[13.5 µM],.
Cc1n[nH]c(=S)n1/N=C/c1ccccc1,.,?,-9.4%,.,-6.3%,-5.4%
CCOC(=O)c1c(N)sc(C(=O)Nc2ccccc2)c1C,-50.4%[10 µM],.,-14.4%[9.22 µM],.,10µM*,0.9%
O=C(NC(=S)Nc1ccccc1N1CCOCC1)c1ccc([N+](=O)[O-])cc1,-4.1%[10 µM],-12.3%,6.9%,.,?,-15.6%
COc1ccc(/C=C2\N=C(c3ccccc3)N(c3ccc(C(=O)O)cc3)C2=O)cc1OC,9.9%[10 µM],.,-7.4%[9.22 µM],.,.,.
Cc1ccc(C(=O)Nc2nc(C(C)(C)C)cs2)s1,-64.0%,-15.5%,?,20.4,?,30.9%[38.3 µM]
CN(Cc1c(C(=O)N(C)Cc2ccccc2)nc2ccccn12)CC1Cc2ccccc2O1 (centres undefined),-21.1%,.,-10.0%,.,14.1µM*,34.5%
Cc1ccc(-c2cc(C(=O)O)n(-c3ccc(S(N)(=O)=O)cc3)n2)cc1,-15.7%[10 µM],.,1.0%,.,1.0%,-0.4%
CN(C)/C=C1\NC(=S)N(c2ccc(Cl)cc2)C1=O,8.4%[10 µM],.,-6.6%[9.22 µM],.,20µM*,4.0%
COc1ccc(NC(=O)c2ccc(Br)o2)cc1,-229.3%,-19.3%,-5.6%,.,-1.7%,-2.2%
O=C(O)CSc1ccccn1,-4.2%,-15.0%,-17.4%,-5.1,-3.3%,-2.5%[38.3 µM]
COc1ccc(/C=C2/N=C(SCC(=O)Nc3cc(C)on3)N(c3ccccc3)C2=O)cc1,21.6%[10 µM],27.3%,-1.3%,-7.8,6.0%,-13.7%

# Compound activity from PubChem BioAssay.
